Hit rate of the full screen: of about 280,000 compounds, about 540 (0.19%) were called active. Roughly 2% stayed inconclusive and do not appear here. Calls follow the shape of the dose curve; as a rule, active = well fitted activation curve with a large enough effect; inconclusive = small, poorly fitted or top-dose-only effect; inactive = flat fitted curve, though single readings scatter. For the sample, actives were picked, then their nearest neighbours and some compounds at random.
Experiment: Quantitative High-Throughput Screen for Regulators of Epigenetic Control; also: nearly all actives have a fitted effect of over 60% in size; as to GFP activation: % of control where 0% means no effect
Conditions: murine LDR cells, GFP reporter derepression, 30 h; series mostly up to 53.9 µM; GFP activation: at the top concentration
Summary of the method: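 Murine LDR cells carrying a silenced, genomically integrated CMV-driven GFP reporter were exposed to compound for 30 hours at 37 C. After PBS washes, GFP-positive cells (20–120 um objects) were counted by laser-scanning microplate cytometry.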
Potency is read from the fitted curve at half-maximal effect.

Row | SMILES | GFP activation | Potency
1 | CC(=O)Nc1ccc(/C=N/NC(=O)c2cccs2)cc1 | 1.14% (inactive) | 
2 | COc1ccc(-c2onc(C)c2C)cc1S(=O)(=O)NCCc1ccccc1 | -4.71% (inactive) | 
3 | CCCCNc1ccc(-c2nc(-c3ccncc3)no2)cc1[N+](=O)[O-] | -2.85% (inactive) | 
4 | COc1ccc(Nc2ncc3c(n2)CCN(C(=O)OC(C)(C)C)C3)cc1 | 7.82% (inactive) | 
5 | O=C(NCc1ccccc1Cl)c1cccn1-c1nnc(N2CCCCC2)s1 | 0.374% (inactive) | 
6 | Cc1cc(C(=O)Nc2cccc(C(F)(F)F)c2)c2c(C)nn(-c3cccc(F)c3)c2n1 | -1.27% (inactive) | 
7 | COc1cc(Cl)c(C)cc1NC(=O)CCc1nc2cccnc2n1Cc1cccs1 | -2% (inactive) | 
8 | COc1cc(NC(=O)Cn2nc(-c3ccc(C)c(C)c3)ccc2=O)cc(OC)c1 | 0% (inactive) | 
9 | CC(C)(C)OC(=O)N1CCC(c2c(C(=O)N3CCN(c4cccc(Cl)c4)CC3)cnn2-c2cccc(Cl)c2)CC1 | -1.27% (inactive) | 
10 | Cc1cc(Nc2cccc(C(F)(F)F)c2)nc2ccc(NC(=O)c3ccc(=O)[nH]c3)cc12 | -0.401% (inactive) | 
11 | Cc1ccc(CCNC(=O)Cn2c(-c3cccs3)cc3cc(F)ccc32)cc1 | -1.88% (inactive) | 
12 | CCOC(=O)c1c(C)[nH]c(CCC(=O)NCCCN2CCN(c3cc(C)ccc3C)CC2)c1C | -0.109% (inactive) | 
13 | Cn1c(C(=O)Nc2cccc(C(F)(F)F)c2)cc2c(=O)n3ccccc3nc21 | 2.82% (inactive) | 
14 | CC(C)(C)c1ccc(C(=O)N2CCC(c3nc(-c4ccc(S(=O)(=O)N5CCCC5)cc4)no3)CC2)cc1 | 1.37% (inactive) | 
15 | CCOC(=O)C(=Cc1ccccc1OC)C(=O)OCC |  | 22.4 µM (active)
16 | CC(C)c1ccc2oc(-c3cc(NC(=O)c4cccs4)ccc3Cl)nc2c1 | -1.08% (inactive) | 
17 | COc1ccc(C(=O)Nc2cccc(C(=O)OCc3cc(=O)n4c5c(sc4n3)CCCC5)c2)cc1 | 3.53% (inactive) | 
18 | CC(=O)N1c2ccc(S(=O)(=O)N3CCCCCC3)cc2CC1C(=O)NCc1ccccc1C (centres undefined) | 14.2% (inactive) | 
19 | CN(C)c1ccc(/C=C2\NC(=S)N(Cc3ccccc3)C2=O)cc1 |  | 7.08 µM (active)
20 | O=C(Nc1c(-c2ccc(F)cc2)nc2ccccn12)c1cccc(F)c1 | 0.225% (inactive) | 
21 | COc1ccc(Cn2c(C(=O)O)c(CNCc3cccc(OC)c3)c3ccc(C)cc32)cc1 | 0% (inactive) | 
22 | Cc1cccc(CCNC(=O)c2ccc3c(c2)nc2n3CCC(C)C2)c1 (centres undefined) | 12.7% (inactive) | 
23 | Cc1ccc(NC(=O)c2ccc(CN3CC(=O)N4CCCCC4C3=O)cc2)c(Cl)c1 (centres undefined) | -1.23% (inactive) | 
24 | O=C(Nc1ccc2nc(SCC(=O)N3CCCc4ccccc43)sc2c1)c1ccc(F)cc1 | -3.23% (inactive) | 
25 | CCOc1cc(C(=O)NCCc2csc3nc(-c4ccc(C)cc4)nn23)cc(OCC)c1OCC | -1.23% (inactive) | 
26 | CC(=O)Nc1cccc(Oc2cc(C#N)c(C#N)cc2N2CCOCC2)c1 | -1.01% (inactive) | 
27 | Cn1cc(/C=C/c2nc3ccccc3c(=O)n2-c2cccc([N+](=O)[O-])c2)c2ccccc21 | 0.971% (inactive) | 
28 | Cc1c(Cl)cccc1NC(=O)N1CCN(C(=O)c2nsc3ccccc23)CC1 | 5.4% (inactive) | 
29 | CCCC(=O)Nc1cc(C(=O)NCc2ccc(OC)cc2)ccc1S(=O)(=O)c1ccc(Cl)cc1 | 1.06% (inactive) | 

Reference: PubChem BioAssay AID1865 (National Center for Advancing Translational Sciences (NCATS), 2009)
